Experiment [1] can be described thus: Nuclear factor erythroid 2-related factor 2/antioxidant responsive element (Nrf2/ARE) small molecule agonists: qHTS cell viability counter screen in human keratinocytes (AID 1919968; active = well fitted curve in the direction sought with a large enough effect in the repeat runs; an effect the other way counts as inactive or inconclusive; note: nearly all actives have a fitted effect of over 55% in size). The essentials:
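In human HaCaT keratinocytes stably expressing an ARE-driven luciferase, compound exposure lasted 23 h at 37 C under 5% CO2. Viable cells are quantified with a protease-based fluorogenic reagent (CellTiter-Fluor) read 1 h after addition.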

Experiment [2] can be described thus: Nuclear factor erythroid 2-related factor 2/antioxidant responsive element (Nrf2/ARE) small molecule agonists: luciferase reporter gene qHTS assay in human keratinocytes (AID 1919969). Note: nearly all actives have a fitted effect of over 35% in size. Note: potency is the fitted concentration of half-maximal effect.
Experiment [3] addresses Gonadotropin-releasing hormone receptor (Homo sapiens) (UniProt P30968). In words: Human gonadotropin-releasing hormone receptor (GnRHR) small molecule agonists, calcium flux assay in GnRHR-HEK293 cells (AID 1920063). Note: nearly all actives have a fitted effect of over 35% in size. The essentials:
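Intracellular calcium rise is the read-out: engineered human GnRHR HEK293 cells, dye-loaded, are exposed to DMSO-dissolved compounds and fluorescence at Ex/Em 480/540 is tracked for 3 min.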
Background: Calcium assays in cells follow changes in intracellular calcium, usually with a dye or a luminescent sensor.

The target in experiment [4] is KiSS-1 receptor (Homo sapiens) (UniProt Q969F8). In words: Human kisspeptin (KISS1R) small molecule agonists, calcium flux assay in KISS1R-HEK293 cells (AID 1920064; active = well fitted curve in the direction sought with a large enough effect in the repeat runs; an effect the other way counts as inactive or inconclusive). The essentials: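 Concentration-response testing used 15 concentrations in triplicate on human KISS1R-expressing HEK293 cells. Calcium-dependent fluorescence (Ex/Em 480/540) was followed kinetically for 3 min after compound transfer.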

Experiment [5] can be described thus: G protein-coupled receptor (GPCR) small molecule agonists, calcium flux assay: HEK293 wild type cell line counter screen (AID 1920065). The essentials: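 Fluorescence intensity signals activation. After overnight (18 h) culture and a 1 h calcium dye load at 37 C, compounds are added by pin tool and the plate read at 480/540 nm for 3 min in 1 s steps.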
Experiment [6] is described as follows: p53 small molecule agonists, cell-based qHTS assay with human liver microsomes (AID 1963577). The essentials: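 p53RE-bla reporter cells were pre-incubated 5 h at 37 C, then treated with compounds plus human liver microsomes (0.5 mg/mL final) and NADPH (0.5 mg/mL final) for 16 h at 37 C. Beta-lactamase activity was read by LiveBLAzer fluorescence after 2 h at room temperature.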
A general note: qHTS replaces the single test concentration by a dilution series.

A short description of experiment [7]: p53 small molecule agonists, cell-based qHTS assay with rat liver microsomes (AID 1963578). The essentials: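 p53RE-bla cells were exposed to compounds together with rat liver microsomes (0.5 mg/mL final) and NADPH (0.5 mg/mL final) for 16 h at 37 C, then read by LiveBLAzer beta-lactamase fluorescence after 2 h at room temperature.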
Experiment [8] is described as follows: p53 small molecule agonists, cell-based qHTS assay with human liver microsomes: qHTS cell viability counter screen (AID 1963579). Note: nearly all actives have a fitted effect of over 45% in size. Put shortly:
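p53RE-bla cells (4,000/well) were pre-incubated 5 h at 37 C, then given compounds in DMSO plus human liver microsomes (0.5 mg/mL final) and NADPH (0.5 mg/mL final) for 16 h at 37 C. Viability was read by CellTiter-Glo luminescence.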

A short description of experiment [9]: p53 small molecule agonists, cell-based qHTS assay with rat liver microsomes: qHTS cell viability counter screen (AID 1963580). Note: nearly all actives have a fitted effect of over 45% in size. The essentials:
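After the beta-lactamase ratio was read, CellTiter-Glo was added to the same wells and luminescence measured at 30 min; cells had been treated 16 h at 37 C with compounds, rat liver microsomes and NADPH (0.5 mg/mL final each).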

Experiment [10] in a line: p53 small molecule agonists, cell-based qHTS assay: qHTS cell viability counter screen (AID 1963581). Note: nearly all actives have a fitted effect of over 45% in size. The essentials: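 Luminescence from CellTiter-Glo, reflecting ATP content, serves as the cytotoxicity measure; it is taken after the 2 h reporter substrate step in HCT-116 p53RE-bla cells dosed for 16 h at 37 C.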
A short description of experiment [11]: p53 small molecule agonists, cell-based qHTS assay (AID 1963582; active = well fitted activation curve with a large enough effect in the signal ratio in the repeat runs, not every such curve was filed as active; the % refers to the signal ratio). Put shortly:
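After plating, p53RE-bla cells sat 5 h in the incubator; compounds or DMSO vehicle were pinned in; a 16 h incubation at 37 C followed; FRET substrate was added and, 2 h later at RT, fluorescence was measured.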

In experiment [12] the target is 5-hydroxytryptamine receptor 2A (Homo sapiens) (UniProt P28223). The experiment can be described thus: 5-hydroxytryptamine receptor 2A (HTR2A) small molecule agonists, cell-based qHTS assay (AID 1963587). Note: nearly all actives have a fitted effect of over 30% in size. Put shortly: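 CHO cells stably expressing human HTR2A, plated 18 h, loaded with calcium dye 1 h at 37 C. Agonist mode: compounds added and intracellular calcium fluorescence recorded kinetically for 2 min at 1 sec intervals.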

Experiment [13] addresses Muscarinic acetylcholine receptor M1 (Homo sapiens) (UniProt P11229). The experiment can be described thus: Cholinergic receptor muscarinic 1 (CHRM1) small molecule antagonists, cell-based qHTS assay (AID 1963588). Note: nearly all actives have a fitted effect of over 40% in size. The essentials: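 Compounds were tested at 15 concentrations in three independent runs. Dye-loaded CHRM1-CHO cells were exposed 5 min at room temperature before stimulation by acetylcholine added at 50nM. Intracellular calcium was read kinetically on FDSS for 3 min.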

For experiment [14] the target is unchanged. In words: Cholinergic receptor muscarinic 1 (CHRM1) small molecule agonists, cell-based qHTS assay (AID 1963589). Note: nearly all actives have a fitted effect of over 35% in size. The essentials:
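Fluorescent calcium dye reports M1 activation in stably transfected CHO cells. Compounds, 15 concentrations, added after 1 h dye loading at 37 C; kinetic reading at 1 sec intervals.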

Experiment [15] is described as follows: cAMP Responsive Elements (CRE) small molecule agonists, cell-based qHTS assay (AID 1963590). The essentials: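 Compound exposure lasted 3 h at 37 C/5% CO2 in CRE-bla HEK 293T cells grown in assay medium with 10% dialyzed FBS and 25 mM HEPES. Reporter signal came from LiveBLAzer B/G FRET substrate, 2 h, room temperature.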
Experiment [16] in a line: cAMP Responsive Elements (CRE) small molecule antagonists, cell-based qHTS assay (AID 1963591; active = well fitted inhibition curve with a large enough effect in the signal ratio in the repeat runs, not every such curve was filed as active; the % refers to the signal ratio). The essentials: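 Stimulation used NKH477 at a final 0.25 uM for 3 h in compound-treated CRE-bla HEK293T cells, seeded 18 h beforehand. Reporter activity was measured with LiveBLAzer B/G FRET substrate after 2 h at room temperature.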
Experiment [17] deals with Beta-2 adrenergic receptor (Homo sapiens) (UniProt P07550). The experiment can be described thus: Adrenergic beta2 receptor (ADRB2) small molecule antagonists, cell-based qHTS assay (AID 1963592). Note: series mostly up to about 92 µM; nearly all actives have a fitted effect of over 50% in size. The essentials:
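Assay format: CHO-ADRB2 cells, 18-20hr seeding at 37C/5% CO2, then compound plus 1nM isoproterenol agonist mix for 0.5hr RT. Homogeneous time-resolved fluorescence cAMP detection after 1hr, expressed as 665/615 nm ratio.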

Experiment [18] has as its target D(2) dopamine receptor (Homo sapiens) (UniProt P14416). The experiment can be described thus: Dopamine D2 receptor (DRD2) small molecule agonists, cell-based qHTS assay (AID 1963594). Note: nearly all actives have a fitted effect of over 35% in size. The essentials:
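HEK293 cells stably expressing human DRD2, pre-treated with PDE inhibitor Ro20-1724 (0.1 mM final) and compound 10 min at room temperature, then stimulated with NKH477 (200nM […]) for 30 min. cAMP read by HTRF (665/620 nm).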

Experiment [19] shares this target. The experiment can be described thus: Dopamine D2 receptor (DRD2) small molecule antagonists, cell-based qHTS assay (AID 1963595; active = well fitted inhibition curve with a large enough effect in the signal ratio in the repeat runs, with a control signal flat; the % refers to the signal ratio). Put shortly:
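HTRF cAMP read-out at 665 and 620 nm emission (340 nm excitation). Antagonist mode: compounds were tested against 12 nM quinpirole in DRD2-HEK293 cells, with 200 nM NKH477 raising cAMP and 0.1 mM Ro20-1724 blocking its breakdown.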

Experiment [20] has as its target 5-hydroxytryptamine receptor 2A (Homo sapiens) (UniProt P28223). In words: 5-hydroxytryptamine receptor 2A (HTR2A) small molecule antagonists, cell-based qHTS assay (AID 1963586). Note: nearly all actives have a fitted effect of over 45% in size. The essentials: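 CHO cells stably expressing human HTR2A were plated for 18 h at 37 C, then loaded with calcium dye for 1 h. Compounds were preincubated 5 min at room temperature before DOI (4 nM solution) was added. Kinetic fluorescence was read for 3 min.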

Values joined by “and” are separate entries in the source; they are usually repeats but may differ in a detail not shown here. Equal values may be shown once. Inconclusive results are not listed. Active and inactive are the calls of the source. Unless noted, calls come from the whole dose curve.

Sequence of D(2) dopamine receptor (Homo sapiens) (P14416 whole entry, looked up): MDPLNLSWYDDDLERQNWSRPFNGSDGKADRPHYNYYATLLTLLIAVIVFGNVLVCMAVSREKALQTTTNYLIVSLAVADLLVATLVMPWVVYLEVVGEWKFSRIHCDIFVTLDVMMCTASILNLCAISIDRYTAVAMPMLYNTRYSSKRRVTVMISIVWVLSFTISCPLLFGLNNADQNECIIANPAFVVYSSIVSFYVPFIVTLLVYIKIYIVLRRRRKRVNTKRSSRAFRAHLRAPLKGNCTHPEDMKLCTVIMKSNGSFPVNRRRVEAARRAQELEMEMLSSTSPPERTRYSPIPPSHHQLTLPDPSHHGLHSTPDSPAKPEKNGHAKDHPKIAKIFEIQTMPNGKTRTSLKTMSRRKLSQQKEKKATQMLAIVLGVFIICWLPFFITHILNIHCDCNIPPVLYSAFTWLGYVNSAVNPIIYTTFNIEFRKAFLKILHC
Sequence of KiSS-1 receptor (Homo sapiens) (Q969F8 whole entry, looked up): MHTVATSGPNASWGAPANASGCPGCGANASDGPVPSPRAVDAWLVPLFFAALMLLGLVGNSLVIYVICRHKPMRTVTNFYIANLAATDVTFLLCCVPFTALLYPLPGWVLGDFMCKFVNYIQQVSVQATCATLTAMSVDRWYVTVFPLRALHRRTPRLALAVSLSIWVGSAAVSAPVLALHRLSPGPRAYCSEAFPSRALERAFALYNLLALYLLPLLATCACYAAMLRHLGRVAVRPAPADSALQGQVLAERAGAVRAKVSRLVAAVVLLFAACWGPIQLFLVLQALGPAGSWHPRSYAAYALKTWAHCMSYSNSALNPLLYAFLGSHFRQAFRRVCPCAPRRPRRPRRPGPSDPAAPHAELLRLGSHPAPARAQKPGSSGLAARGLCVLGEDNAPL
Sequence of 5-hydroxytryptamine receptor 2A (Homo sapiens) (P28223 whole entry, looked up): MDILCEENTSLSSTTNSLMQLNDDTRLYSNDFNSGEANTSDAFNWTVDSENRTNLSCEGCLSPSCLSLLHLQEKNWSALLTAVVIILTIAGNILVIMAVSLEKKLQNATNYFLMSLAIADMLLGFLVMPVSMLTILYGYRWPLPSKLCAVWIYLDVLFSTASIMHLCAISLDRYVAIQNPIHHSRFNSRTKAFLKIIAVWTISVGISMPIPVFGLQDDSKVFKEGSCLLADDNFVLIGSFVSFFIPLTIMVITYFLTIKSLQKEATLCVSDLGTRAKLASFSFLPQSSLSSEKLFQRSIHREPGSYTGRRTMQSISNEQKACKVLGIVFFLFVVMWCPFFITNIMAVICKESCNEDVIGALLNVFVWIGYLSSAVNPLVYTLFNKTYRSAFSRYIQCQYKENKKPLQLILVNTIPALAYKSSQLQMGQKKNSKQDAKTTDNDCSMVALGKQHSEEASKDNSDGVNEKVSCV
Sequence of Gonadotropin-releasing hormone receptor (Homo sapiens) (P30968 whole entry, looked up): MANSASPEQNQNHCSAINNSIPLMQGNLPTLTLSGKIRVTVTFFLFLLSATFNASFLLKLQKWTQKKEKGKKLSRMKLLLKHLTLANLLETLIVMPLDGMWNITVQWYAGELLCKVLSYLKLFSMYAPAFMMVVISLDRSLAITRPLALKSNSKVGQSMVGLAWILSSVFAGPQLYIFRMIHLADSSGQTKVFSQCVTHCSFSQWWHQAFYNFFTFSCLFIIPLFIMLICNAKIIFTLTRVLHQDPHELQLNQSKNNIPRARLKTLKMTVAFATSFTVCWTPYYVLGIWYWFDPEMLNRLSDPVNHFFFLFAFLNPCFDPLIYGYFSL
Sequence of Beta-2 adrenergic receptor (Homo sapiens) (P07550 whole entry, looked up): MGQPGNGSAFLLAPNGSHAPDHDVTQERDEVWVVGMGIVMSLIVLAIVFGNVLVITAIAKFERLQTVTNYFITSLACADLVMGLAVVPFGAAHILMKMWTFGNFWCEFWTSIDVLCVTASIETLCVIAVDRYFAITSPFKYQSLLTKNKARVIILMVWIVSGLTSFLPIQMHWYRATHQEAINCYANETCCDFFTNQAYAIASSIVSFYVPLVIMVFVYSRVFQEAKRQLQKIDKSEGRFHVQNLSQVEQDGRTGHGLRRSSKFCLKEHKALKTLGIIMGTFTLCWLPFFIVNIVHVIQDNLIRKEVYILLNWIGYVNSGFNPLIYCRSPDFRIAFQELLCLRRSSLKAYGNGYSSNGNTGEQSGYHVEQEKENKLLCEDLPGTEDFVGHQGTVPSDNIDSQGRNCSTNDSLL
Sequence of Muscarinic acetylcholine receptor M1 (Homo sapiens) (P11229 whole entry, looked up): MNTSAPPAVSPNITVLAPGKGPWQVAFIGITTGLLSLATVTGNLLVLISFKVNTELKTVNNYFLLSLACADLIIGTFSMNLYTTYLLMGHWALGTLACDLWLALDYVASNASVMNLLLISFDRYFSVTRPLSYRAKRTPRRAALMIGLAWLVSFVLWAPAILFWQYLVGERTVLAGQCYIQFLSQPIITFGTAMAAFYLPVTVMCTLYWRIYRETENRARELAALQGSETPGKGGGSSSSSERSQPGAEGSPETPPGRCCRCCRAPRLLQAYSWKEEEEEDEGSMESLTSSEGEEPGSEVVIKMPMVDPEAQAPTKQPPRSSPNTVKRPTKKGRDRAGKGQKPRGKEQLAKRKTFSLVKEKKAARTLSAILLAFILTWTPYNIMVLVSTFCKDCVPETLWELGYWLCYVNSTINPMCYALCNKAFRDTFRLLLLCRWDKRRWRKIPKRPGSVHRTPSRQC

On to `O=P(O)(O)CN(CP(=O)(O)O)CP(=O)(O)O`, for which the Potency entry in [1], in [2], in [3], in [4], in [5] and in experiment [6] was “inactive” each time. Also, the Potency entry in experiment [7], in [8], in experiment [9], in [10], in experiment [11] and in [12] was “inactive” each time. For the same compound, the Potency entry in experiment [13], in [14], in experiment [15], in [16], in experiment [17] and in experiment [18] was “inactive” throughout. Moreover, in [19], the Potency entry was “inactive”.

For the compound `Nc1c(Oc2ccccc2)cc(O)c2c1C(=O)c1ccccc1C2=O`, the Potency result in experiment [1], in [2], in experiment [3], in experiment [4], in [5] and in experiment [6] was “inactive” throughout. The Potency result in experiment [7], in experiment [8], in experiment [9], in [10], in experiment [11] and in [20] was “inactive” throughout. In addition, the Potency result in experiment [13], in experiment [14], in [15], in [17], in experiment [18] and in experiment [19] was “inactive” throughout.

For `CNC(=S)S`, the Potency entry in experiment [1], in experiment [2], in experiment [3], in experiment [4], in [5] and in experiment [6] was “inactive” in each case. Also, the Potency entry in experiment [7], in experiment [8], in experiment [9], in [10], in experiment [11] and in experiment [20] was “inactive” each time. The Potency entry in experiment [12], in experiment [15], in experiment [16], in experiment [17], in experiment [18] and in experiment [19] was “inactive” throughout.

With `O=[N+]([O-])c1c(Cl)c(Cl)c(Cl)c(Cl)c1Cl`, the Potency result in experiment [1], in experiment [3], in [4], in experiment [5], in experiment [6] and in experiment [7] was “inactive” each time. Moreover, the Potency entry in [8], in [9], in experiment [10], in experiment [11], in [12] and in experiment [13] was “inactive” in each case. Also, the Potency entry in [14], in experiment [16], in experiment [18] and in experiment [19] was “inactive” in each case. Further, the Potency in experiment [2] is 27.2 µM (active) and 54.5 µM (active).

As for `O=C(NCO)NCO`, the Potency entry in experiment [1], in [2], in [3], in experiment [4], in experiment [5] and in experiment [6] was “inactive” in each case. The Potency entry in [7], in experiment [8], in experiment [9], in experiment [10], in experiment [11] and in [20] was “inactive” throughout. For the same compound, the Potency result in [13], in experiment [14], in experiment [15], in experiment [16], in [17] and in experiment [18] was “inactive” in each case. Moreover, the Potency result in experiment [19] was “inactive”.

As for `Cc1cc(Cl)ccc1OCC(=O)O`, the Potency entry in [1], in experiment [2], in experiment [3], in experiment [4], in experiment [5] and in [6] was “inactive” in each case. In addition, the Potency entry in experiment [7], in [8], in experiment [9], in experiment [10], in experiment [11] and in [20] was “inactive” each time. Moreover, the Potency result in experiment [12], in experiment [14], in experiment [16] and in experiment [19] was “inactive” throughout.

Turning to `CC(=O)[C@H]1CC[C@H]2[C@@H]3CC[C@H]4C[C@](C)(O)CC[C@]4(C)[C@H]3CC[C@]12C`, the Potency result in experiment [1], in [2], in experiment [3], in experiment [4], in experiment [5] and in experiment [6] was “inactive” in each case. The Potency result in [7], in experiment [8], in experiment [9], in experiment [10], in [11] and in [20] was “inactive” in each case. Besides, the Potency entry in experiment [13], in experiment [14], in experiment [16], in experiment [17] and in experiment [19] was “inactive” each time.

As to `COc1ccc(C=O)cc1`, the Potency entry in [1], in experiment [2], in [3], in experiment [4], in experiment [5] and in [6] was “inactive” in each case. The Potency entry in [7], in experiment [8], in experiment [9], in experiment [10], in [11] and in [12] was “inactive” throughout. In addition, the Potency entry in experiment [13], in experiment [14], in experiment [15], in experiment [16], in experiment [17] and in experiment [18] was “inactive” throughout. Moreover, the Potency result in [19] is “inactive”.

(Values after PubChem BioAssay (Tox21).)
